Screens (PubChem BioAssay)
DT40 TDP1 CPT = growth inhibition of DT40 Tdp1-/-;hTDP1 cells with camptothecin (screen for TDP1 inhibitors) | chicken DT40 Tdp1-/-;hTDP1 cells + 20 nM CPT, ATP luminescence, 48 h | AID 686979 | 420,000 compounds, 12% hits | Potency, µM (series often up to 46.2 µM), inactives show at the highest dose activity change, negative = growth inhibition, usual class: inhibitors; also: potency is read from the fitted curve at half-maximal effect; nearly all actives have a fitted effect of over 55% in size
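Chicken DT40 Tdp1-/- cells stably complemented with human TDP1 were seeded at 400 cells/well in medium containing 20 nM camptothecin, exposed to pin-transferred compounds, and grown at 37 °C for at least 48 hr. Viability was read as ATP luminescence.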
HT1080 IDH1KD tx = HT-1080 IDH1 knockdown cell toxicity (counter line). Potency, µM (titrated, usually from 46.1 µM), for inactives: at the highest dose activity, negative = toxicity, most hits filed as cytotoxic. HT-1080 IDH1 knockdown viability, ATP luminescence, 48 h. 360,000 compounds, 2% hits. AID 686971;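 also: potency is read from the fitted curve at half-maximal effect; 0% = DMSO wells and -100% = cell-free medium wells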
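Cytotoxicity counter-line: IDH1KD HT-1080, 48 h, CellTiter-Glo. Curves classed by r2, magnitude and activity.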
ELG1 DNA repair = ELG1-dependent DNA repair inhibition; HEK293T ELG1-luciferase reporter, luminescence, 16 h; DNA damage induced by 5-fluorouridine; Potency, µM (top dose mostly 46.1 µM), for the others: at the highest dose activity change, negative = inhibition, usual class: inhibitors; 330,000 compounds, 2.3% hits; AID 504467; also: potency is read from the fitted curve at half-maximal effect; nearly all actives have a fitted effect of over 55% in size
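5-Fluorouridine DNA damage + compound/DMSO, 2,000 cells/well, 16 h, 37 °C/5% CO2. ONE-Glo, 30 min RT, luminescence. Readout = decrease in reporter signal.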
HT1080-NT tox = kills 2HG-producing HT-1080-NT fibrosarcoma cells. 360,000 compounds, 1.6% hits. Potency, µM (doses to about 46.1 µM), for inactives: at the top dose activity, negative = less viability, hits mostly cytotoxic. AID 686970. HT-1080-NT fibrosarcoma viability, CellTiter-Glo ATP luminescence, 48 h;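 also: NT is the 2HG producing partner of a matched IDH1 knockdown line; potency is read from the fitted curve at half-maximal effect; 0% = DMSO-treated cells and -100% = media-only wells without cells; nearly all actives have a fitted effect of over 55% in size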
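A 48-hour cytotoxicity screen used HT-1080-NT cells plated 2 hours before compound delivery. ATP-based CellTiter-Glo luminescence measured viability, normalized to DMSO and no-cell controls.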
IL1B secr inh = inhibitors of inflammasome signaling (IL-1 beta secretion); THP-1 LPS/ATP IL-1B secretion, AlphaLISA, 16 h; active compounds read low; activity change, % at 57.5 µM; 360,000 compounds, 4.7% hits; AID 743279; in the data active = activity change below about -50%; inconclusive = mostly about -30% to -49%
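THP-1 cells pretreated 1 hr with compounds (up to 57.5 uM final), then stimulated with LPS (250 ng/mL final) plus ATP (1.25 mM final); secreted IL-1B measured by AlphaLISA after 16 hr, decreased signal indicating inhibition.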
TDP1 cell noCPT = qHTS for Inhibitors of human tyrosyl-DNA phosphodiesterase 1 (TDP1): qHTS in cells in absence of CPT | AID 686978, 2013 | 420,000 compounds, 15% hits | Potency, µM (top dose mostly 46.2 µM), inactives show at the highest dose activity change, negative = growth inhibition, hits mostly inhibitors | DT40 Tdp1-/- hTDP1 cells, no CPT, ATP luminescence, 48 h; also: potency is read from the fitted curve at half-maximal effect; nearly all actives have a fitted effect of over 55% in size
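Growth of hTDP1-complemented DT40 Tdp1-knockout cells is measured by ATP luminescence after at least 48 hr compound exposure at 37 °C, with DMSO substituting for the 20 nM CPT used in the parallel screen.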
Starred values were filed as active, the others as inactive; ? = inconclusive; . = no result shown; [ ] = remark or other dose. Compounds with a hit are over-represented: about 19% of the library has one in this group of screens. Unless noted, calls follow the shape of the dose curve; as a rule, active = well fitted curve in the direction sought with a large enough effect; inconclusive = small, poorly fitted or top-dose-only effect, or another doubt; inactive = no such curve, though single readings can be large; an effect the other way counts as inactive or inconclusive. Unless noted, % is scaled to controls: 0 for no effect and ±100 for the full control effect.

SMILES | DT40 TDP1 CPT | HT1080 IDH1KD tx | ELG1 DNA repair | HT1080-NT tox | IL1B secr inh | TDP1 cell noCPT
Cc1cc(C(=O)CSc2nnc(N)s2)c(C)n1CCc1ccc(Cl)cc1 | 9.2µM* | 0.2% | ? | 7.9% | 17.2 | ?
CC(=O)c1ccc(NC(=O)c2cc(-c3ccc(Cl)c(Cl)c3)on2)cc1 | -5.4% | . | . | . | . | 18.8%
Cc1cc(C)nc(-n2nc(C)c3c2NC(=O)CC3c2ccccc2OC(C)C)n1 (stereo not drawn) | 16.4µM* | . | . | . | . | 18.4µM*
COc1ccc(C2C(C(C)=O)=C(C)N=c3s/c(=C\c4ccco4)c(=O)n32)c(OC)c1 (stereo not drawn) | 8.2µM* | 0.5% | 0.0% | 4.6% | -29.2 | -15.4%
c1ccc2sc(Sc3ncnc4sccc34)nc2c1 | 5.8µM* | ? | -3.3% | -24.5% | -78.7* | 2.91µM*
Cn1c(=O)c([N+](=O)[O-])c(NCc2ccc3c(c2)OCO3)c2ccccc21 | 3.0% | 4.3% | -13.1% | -0.4% | 38.6 | -23.5%
CC(C)n1ncc2c(C(=O)NCCOc3ccccc3F)cc(C3CC3)nc21 | 11.6µM* | -8.1% | ? | -3.0% | -25.9 | 3.26µM*
CN(CC(=O)Nc1ncn[nH]1)S(=O)(=O)c1cc(Cl)ccc1Cl | 12.0% | -0.1% | 6.8% | 2.2% | 23.1 | 2.9%
C[C@@H]1CN(Cc2ccc3c(c2)CN(Cc2cn[nH]c2-c2ccccc2)CCO3)C[C@H](C)O1 | 4.0%[9.04 µM] | . | . | . | . | -21.5%
Cc1cccc(NS(=O)(=O)c2ccc3[nH]c4c(c3c2)CCCCCC4)c1 | 18.4µM* | . | . | . | . | ?
COc1ccc(-c2cn3nc(N4CCCC(C(=O)NCc5ccc(Cl)cc5)C4)sc3n2)cc1 (stereo not drawn) | 9.2µM* | . | . | . | . | 8.2µM*
Cc1c(CCC(=O)NCCCn2ccnc2)c(=O)oc2c(C)c3occ(C(C)(C)C)c3cc12 | ? | 18.4µM* | -14.6% | ? | -96.6* | 20.6µM*
COc1ccc(CCN2CC(C(=O)NCCc3ccccn3)CCC2=O)cc1 (stereo not drawn) | -0.4% | 19.8% | -0.4% | -9.5% | -2.9 | 2.3%
Cc1sc2ccccc2[n+]1CCC[n+]1c(C)sc2ccccc21 | 2µM* | . | . | . | . | 1.78µM*
COc1ccc(C2C(=O)N(C3CCC(C)CC3)CC(=O)N2CCC2=CCCCC2)cc1OC (stereo not drawn) | 23.1µM* | . | . | . | . | 23.1µM*
CCOC(=O)c1[nH]c(C)c(C(=O)Nc2ccc(C)c(F)c2)c1C | 10µM* | 3.55µM* | -4.3% | 10µM* | 40.4 | 17.8µM*
O=C(CCN1C(=O)/C(=C/c2ccc(F)cc2)SC1=S)NNC(=O)c1cccnc1 | ? | -9.6% | 0.4% | -1.4% | 0.0 | 9.2µM*
COc1cc(OC)cc(C(=O)NNC(=O)c2ccc3c(c2)OCCO3)c1 | 3.6% | 7.5% | ? | -1.9% | -3.5 | -2.6%
COc1ccc2nc3c(cc2c1)c(NC(=O)c1cccs1)nn3CC(C)C | ? | 13µM* | ? | ? | -50.7* | ?
COc1ccc(S(=O)(=O)N(Cc2nc(-c3ccc(Cl)cc3)no2)C2CCCCC2)cc1 | 20.6µM* | . | . | . | . | 20.6µM*
O=C(CSc1ccc(-c2cccs2)nn1)Nc1cccc(F)c1 | 14.6µM* | . | . | . | . | 23.1µM*
COC(=O)c1c(NC(=O)c2ccc(S(=O)(=O)N3CC(C)OC(C)C3)cc2)sc2c1CCN(C)C2 (stereo not drawn) | ? | -29.7% | . | -3.1% | 17.3 | ?
CCc1ccccc1NS(=O)(=O)c1ccc2c(c1)C(C)(C)C(=O)N2C | ? | 5.5% | 5.7% | -5.5% | 38.5 | ?
CC#CC(=O)N1CCC(CO)(CCc2ccccc2)CC1 | -3.1% | -2.6% | 23.6% | -3.4% | 4.9 | 0.8%
CN(C)c1ccc(/C=C(/C(=O)c2ccc(Cl)cc2Cl)n2cncn2)cc1 | 23.1µM* | ? | ? | ? | -10.4 | 23.1µM*
SMILES | DT40 TDP1 CPT | HT1080 IDH1KD tx | ELG1 DNA repair | HT1080-NT tox | IL1B secr inh | TDP1 cell noCPT
COc1ccc(-c2nc3ccc(N4CCCC4)cc3c(=O)[nH]2)cc1OC | 13µM* | -14.2% | -10.7% | -1.0% | -19.4 | 20.6µM*
O=[N+]([O-])c1ccc(-c2cnc(SCc3ccccc3Cl)[nH]2)cc1 | 3.1% | ? | ? | ? | -7.7 | -11.1%
CC[C@@H](C)[C@@H]1CN([C@@H](CN2CCC[C@H]2CN2C(N)=NC[C@H]2C(C)C)C(C)C)C(=N)N1CCc1ccc(Cl)c(Cl)c1 | ? | -4.0% | 5.9% | -1.0% | -77.7* | 16.4µM*
CCOC(=O)C1CCN(C(=O)COC(=O)c2nn(C)c(=O)c3ccccc23)CC1 | 8.0% | 0.6% | 14.9% | -4.1% | 6.0 | 8.4%
COc1ccc(NC(=O)c2ccc3ccccc3n2)cc1S(=O)(=O)N1CCCCC1 | 20.6µM* | -12.0% | ? | 1.5% | ? | 16.4µM*
CCOC(=O)N1CCN(C(=O)c2cc(COc3cccc(C(C)=O)c3)on2)CC1 | ? | 2.3% | ? | 3.9% | 0.1 | ?
Cc1ccc(NC(=O)CNC(=O)c2ccco2)cc1 | 2.2% | 16.2% | ? | 14.8% | 0.5 | 8.8%
Cc1cc(/C=C2/SC(=S)N(c3cccc(Cl)c3)C2=O)c(C)n1-c1cccnc1 | 2.59µM* | 3.26µM* | . | ? | -64.4* | 2.06µM*
O=C(CCC(=O)N1CCCCC1)Nc1nnc(C2CCCCC2)s1 | 3.1% | 6.5% | 5.9% | 7.4% | 40.4 | -1.6%
COc1cc2[nH]c(C(=O)N3CCc4ccccc4C3)cc2c(OC)c1OC | ? | ? | ? | -29.4% | . | 14.6µM*
CCOc1ccccc1NC(=O)c1cc2c(=O)[nH]c3ccccc3c2s1 | -27.0% | . | . | . | . | 6.9%
Cc1ccc(NC(=O)c2cc(-c3ccc4c(c3)OCO4)on2)cc1C | ? | 6.3% | ? | -7.4% | -6.7 | -22.1%
COc1ccc2[nH]cc(CCNC(=O)c3cnn(-c4ccc(C)cc4)c3C3CCN(C(=O)OC(C)(C)C)CC3)c2c1 | 9.2µM* | . | . | . | . | 5.17µM*
Cc1ccc(/C=N/n2cnc3sc4c(c3c2=O)CCCC4)o1 | -21.0% | -13.8% | 1.6% | ? | -57.7* | -17.8%
CCCN1CCN(CCNC(=O)Nc2ccc(OC)cc2OC)CC1 | -15.5% | . | . | . | . | -25.5%
